An excerpt weighted towards active compounds, which were near 0.5% of everything screened.
E coli growth-1: blocks Escherichia coli growth; AID 1053175; OD600, 23 h; hits give low values; OD600 absorbance (concentration not given with the values); 330,000 tested, 0.21% active;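 active = OD600 absorbance below the run mean of sample wells minus 3.6 SD, in any replicate, cut at about 0.56 in these data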
E coli growth-2: reduces bacterial viability in AddAB counter-screen; E. coli V3065 growth, OD600 absorbance, 18 h; inhibition, % at 11.9 µM; 330,000 tested, 0.27% active; AID 449728;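 active = inhibition above the campaign's mean inhibition across all tested compounds plus 3 SD, cut at about 9.9% in these data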;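 note: uninfected addAB+ strain grown without phage in ampicillin broth; 0% = DMSO wells and 100% = ciprofloxacin 0.95 µg/ml wells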
Tat export inh: blocks Tat-dependent protein export in E. coli; inhibition, % at 10 µM; 340,000 tested, 0.036% active; AID 488895; E. coli MC4100 TorA-mCherry Tat export, fluorescence;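 active = mean replicate inhibition at least 50% and at least half of replicates individually reaching 50%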;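 note: exported cargo escapes ClpAP degradation while cytoplasmic cargo is degraded and loses fluorescence; 0% = median of neutral control wells and 100% = median of NaSCN control wells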
AddAB inh: less growth of phage-infected E. coli with AddAB; E. coli expressing H. pylori AddAB, absorbance growth; inhibition, % at 11.9 µM; 330,000 tested, 0.29% active; in the data active = inhibition above about 12%;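 note: 0% = vehicle wells of infected cells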
phage Ecoli inh: E. coli growth loss with phage present; AID 651602; 360,000 tested, 0.26% active; growth absorbance; inhibition, % at 11.9 µM; in the data active = inhibition above about 11%
AddAB conf: confirmation screen: growth loss of phage-infected E. coli expressing H. pylori AddAB; shares compounds with AddAB inh; E. coli V3065 expressing H. pylori AddAB, T4 phage, OD; T4 phage with gene 2 nonsense mutations; inhibition, % at 11.9 µM; 880 tested, 64% active; AID 488942;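 active = mean inhibition above a set limit taken from the earlier primary screen, cut at about 13% in these data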;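 note: higher means less bacterial growth since AddAB block lets phage replicate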
RecBCD counter: counter-screen: growth loss of RecBCD+ E. coli with mutant T4 phage; inhibition, % at 11.9 µM; AID 488955; 880 tested, 73% active; E. coli V66 + mutant T4 phage, OD growth; shares compounds with AddAB inh;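 active = mean inhibition above the mean of solvent-only control wells plus 3 SD, cut at about 4% in these data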;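 note: optical density read after an 18 h incubation at 37 °C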
bact viab count: counter-screen: bacterial growth inhibition; 880 tested, 35% active; inhibition, % at 11.9 µM; bacterial viability, absorbance (AddAB counterscreen); shares compounds with AddAB inh; AID 488956; in the data active = inhibition above about 25%
RecBCD conf: confirmation: growth loss of phage-infected RecBCD+ E. coli (RecBCD inhibitor screen); E. coli V66 + T4 2- phage, growth OD; 890 tested, 45% active; inhibition, % at 11.9 µM; shares compounds with phage Ecoli inh; AID 651982;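 active = mean inhibition over triplicates exceeding the hit threshold derived in the original primary screen, cut at about 11% in these data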
Ecoli viability: bacterial viability inhibition counter-screen for RecBCD | shares compounds with phage Ecoli inh | E. coli viability, absorbance (OD) growth | inhibition, % at 11.9 µM | 890 tested, 29% active; in the data active = inhibition above about 20%;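 note: E. coli strain V66 grown with compound alone and no phage infection; 0% = bacteria with DMSO vehicle only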
AddAB phage OD: growth loss of phage-infected AddAB E. coli, RecBCD counter-screen | shares compounds with phage Ecoli inh | E. coli expressing H. pylori AddAB + T4 phage, OD growth; gene 2 mutant T4, recBCD-deleted host | inhibition, % at 11.9 µM | 890 tested, 45% active;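 active = mean inhibition above the solvent-only control wells' mean plus 3 SD, cut at about 22% in these data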;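 note: higher means less bacterial growth from phage killing when AddAB is blocked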
Numbers without * were called inactive; nt = no result shown.

SMILES	E coli growth-1	E coli growth-2	Tat export inh	AddAB inh	phage Ecoli inh	AddAB conf	RecBCD counter	bact viab count	others
Cc1nc(Nc2ccc(S(N)(=O)=O)cc2)oc1C	0.73	9.9*	-10	15*	12*	9	5.3*	15	RecBCD conf=5;Ecoli viability=2;AddAB phage OD=41*
O=C(CSc1ccc(-c2ccccn2)nn1)Nc1cccc(F)c1	0.62	11*	11	10	12*	nt	nt	nt	RecBCD conf=4;Ecoli viability=3;AddAB phage OD=6
O=C(N/N=C\c1ccc([N+](=O)[O-])o1)c1cncc(Br)c1	nt	5	-19	9	3	nt	nt	nt
COc1ccc(Cc2nnc(NN)[nH]c2=O)cc1OC	0.081*	93*	12	97*	0	99*	11*	97*
O=C(Nc1ccc([N+](=O)[O-])cc1)c1cccc(S(=O)(=O)Nc2cccnc2)c1	nt	-1	-7	1	3	nt	nt	nt
COCCN=c1scc(-c2cccs2)n1/N=C/c1ccc(O)c(O)c1O	nt	12*	13	15*	15*	14*	11*	12	RecBCD conf=8;Ecoli viability=8;AddAB phage OD=12
O=C(N/N=C/c1c(O)ccc2ccccc12)c1cccc(C(F)(F)F)c1	nt	22*	-5	28*	18*	14*	17*	7	RecBCD conf=8;Ecoli viability=13;AddAB phage OD=20
O=C(O)c1c[nH]c2c([N+](=O)[O-])cccc2c1=O	0.53	nt	-21	nt	11*	nt	nt	nt	RecBCD conf=7;Ecoli viability=7;AddAB phage OD=19
NC1=NCC(CC2CCCCC2)N1CCc1cc(C(F)(F)F)cc(C(F)(F)F)c1 (stereo not drawn)	0.5	nt	nt	nt	nt	nt	nt	nt
COC(=O)N/N=C/c1ccc([N+](=O)[O-])o1	nt	79*	2	97*	19*	99*	21*	67*	RecBCD conf=13*;Ecoli viability=18;AddAB phage OD=103*
COc1cc(-c2nnc(SCc3cc(=O)oc4cc(O)c(O)cc34)o2)cc(OC)c1OC	0.63	18*	-3	18*	16*	18*	16*	18	RecBCD conf=7;Ecoli viability=8;AddAB phage OD=8
CCOc1ccc2oc(C(=O)NNC(=O)c3ccccc3O)c(C)c2c1	0.68	26*	-8	25*	21*	15*	20*	15	RecBCD conf=8;Ecoli viability=11;AddAB phage OD=20
O=C(NC(Cc1ccc2c(c1)OCO2)C(=O)NC(Cc1ccccc1)C(=O)O)c1ccccc1 (stereo not drawn)	0.69	93*	-1	97*	1	-3	1	-1
COc1ccc(O)c(/C=N/NC(=O)c2ccc(CSc3nc(C)cc(C)n3)cc2)c1	nt	11*	3	16*	11*	6	8.0*	-2	RecBCD conf=1;Ecoli viability=1;AddAB phage OD=6
O=C(CN1C(=O)S/C(=C\c2ccccc2)C1=O)NNC(=O)c1ccccc1O	0.7	17*	-8	19*	14*	16*	14*	12	RecBCD conf=6;Ecoli viability=7;AddAB phage OD=7
COc1ccc(C(=O)NC(=S)NNC(=O)c2ccccc2O)cc1	0.7	18*	-1	15*	12*	19*	23*	23	RecBCD conf=12*;Ecoli viability=16;AddAB phage OD=22*
O=C(Nc1nnc(-c2ccccc2)o1)c1ccc(Cl)cc1	0.33*	7	-13	13*	24*	33*	27*	21	RecBCD conf=18*;Ecoli viability=20*;AddAB phage OD=20
C=CCCC(Cc1ccc(F)cc1)C(=O)OCC(C)NC(=O)C(CC=C)CC(=O)N(CCO)Cc1ccccc1 (stereo not drawn)	0.72	nt	nt	nt	nt	nt	nt	nt
Fc1ccc(Nc2nnc(C(F)(F)F)s2)cc1Cl	0.44*	16*	-17	14*	14*	17*	19*	13	RecBCD conf=7;Ecoli viability=9;AddAB phage OD=20
COc1ccc(C(=O)NNC(=S)NC(=O)/C=C/c2cccs2)cc1	0.72	-6	-15	-6	-2	nt	nt	nt
COc1ccc(S(=O)(=O)Nc2cccc3c2OC(CN(C)C(=O)NC(C)C)C(C)CN(C(C)CO)C3=O)cc1 (stereo not drawn)	0.71	nt	nt	nt	nt	nt	nt	nt
Oc1ccc(N=Cc2ccc(O)c(O)c2)cc1	0.68	0	-6	1	nt	nt	nt	nt
Nc1nc(=S)c2[nH]c(=S)[nH]c2[nH]1	0.67	nt	7	nt	4	nt	nt	nt
COc1ccc(-c2oc(=O)c3cc(OC)c(OC)cc3c2C=Cc2cccc([N+](=O)[O-])c2)cc1	0.69	nt	nt	nt	nt	nt	nt	nt
C#Cc1ccc(C2C=C(C(=O)NCc3ccccc3)OC(OCC)C2CCCO)cc1 (stereo not drawn)	0.67	nt	nt	nt	nt	nt	nt	nt
SMILES	E coli growth-1	E coli growth-2	Tat export inh	AddAB inh	phage Ecoli inh	AddAB conf	RecBCD counter	bact viab count	others
CCN1CC2C3C(=O)N(Cc4ccccc4)C(=O)C3[C@](C)(C1=O)N2C(=O)c1ccc(Br)cc1 (stereo partly drawn)	0.72	nt	nt	nt	nt	nt	nt	nt
CC1CCc2c(N3CCC(O)CC3)c(F)cc3c(=O)c(C(=O)O)cn1c23 (stereo not drawn)	0.059*	102*	60*	101*	103*	96*	99*	97*	RecBCD conf=102*;Ecoli viability=103*;AddAB phage OD=103*
CCC(C)C1COCCS(=O)(=O)N1Cc1ccccc1F (stereo not drawn)	0.67	nt	nt	nt	nt	nt	nt	nt
COc1c(N2CCN[C@H](C)C2)c(F)cc2c(=O)c(C(=O)O)cn(C3CC3)c12	nt	103*	nt	102*	nt	100*	100*	101*
O=C(NNC(=S)NC(=O)c1ccccc1[N+](=O)[O-])c1ccccc1O	0.44*	17*	-6	17*	13*	11	14*	16	RecBCD conf=2;Ecoli viability=6;AddAB phage OD=14
O=C(O)C1=CC(c2cccs2)CC(OCCCCO)O1 (stereo not drawn)	0.7	nt	nt	nt	nt	nt	nt	nt
O=C(NN=Cc1cc(Br)ccc1O)C(=O)Nc1ccccc1OC(F)(F)C(F)F	0.74	nt	nt	nt	nt	nt	nt	nt
CNC(=O)c1[nH]cnc1C(=O)NC(C)C(=O)OC(C)(C)C (stereo not drawn)	0.7	nt	nt	nt	nt	nt	nt	nt
CCN1CC2C3C(=O)N(C)C(=O)C3[C@](C)(C1=O)N2C(=O)c1ccc(C(C)(C)C)cc1 (stereo partly drawn)	0.66	nt	nt	nt	nt	nt	nt	nt
O=S(=O)(Nc1cccc2ncccc12)c1cccs1	0.68	4	2	18*	nt	7	5.2*	0
O=C(NCc1ccco1)c1ccc(Cn2cc([N+](=O)[O-])cn2)o1	0.69	-1	-11	0	4	nt	nt	nt
COc1ccc(NC(=O)CSc2nnc(-c3ccc(F)cc3)o2)cn1	0.59	9	-76	21*	24*	29*	17*	20	RecBCD conf=21*;Ecoli viability=21*;AddAB phage OD=39*
Cc1ccc(C)c(S(=O)(=O)N2CCN(Cc3ccc(O)c4ncccc34)CC2)c1	0.66	16*	1	17*	17*	13*	15*	10	RecBCD conf=8;Ecoli viability=13;AddAB phage OD=19

Assay outcomes (PubChem)
